ANO1 activ = activators or potentiators of mouse TMEM16A chloride channel. hit rate 0.3% among 340,000. HEK293 TMEM16A/YFP-H148Q/I152L, iodide quench fluorescence; active compounds read low. Q8BHY3. B-score at 10 µM;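 active = fluorescence-ratio B-score plate-corrected deviation score at least 3 library SD below zero, with starting fluorescence score within 5 deviations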;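 also: channel opened by trigger with iodide after compound preincubation; score built on the fluorescence ratio of max minus min over baseline; more negative score means more quench and so TMEM16A activation or potentiation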
MEKK2mut PB1 HTS = signal of MEK5 binding to mutant human MEKK2 PB1 domain. bead flow cytometry, Alexa488-MEK5 binding to MEKK2 mutant. percent response, % at 10 µM. hit rate 0.35% among 290,000. AID 1530; in the data active = percent response above about 24%, passing the limit was not always enough
ANO1 block = blocks the mouse calcium-activated chloride channel TMEM16A; Q8BHY3; HEK293 TMEM16A/YFP iodide influx fluorescence, ionomycin; normalized B-score (activity score, 25-100; higher = stronger inhibition) at 10 µM; hit rate 1.2% among 310,000; AID 588511;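 active = ratio plate-corrected score three or more library SD toward inhibition, starting fluorescence score within five deviations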;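 also: score derived from kinetic fluorescence span divided by baseline fluorescence per well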
MEKK2wt PB1 HTS = raises or lowers MEK5 binding to wildtype human MEKK2 PB1 domain | Q9Y2U5 | bead flow cytometry, Alexa488-MEK5 binding to MEKK2 WT; actives lie on both sides | binding response (% of control), % at 10 µM | hit rate 1.1% among 290,000 | AID 1531; in the data active = binding response below about 67% or above about 130%
NTR1 ag = NTR1 (human) agonism; P30989; NTR1-U2OS beta-arrestin-GFP spot imaging, agonist mode; activation, % at 20 µM; hit rate 0.17% among 330,000;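 active = activation at or above 40% of the spot to cytoplasm intensity ratio, with at least 20 cells analyzed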;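 also: 0% = DMSO without peptide and 100% = 100 nM NTR1 peptide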
Target sequence (P30989 whole entry, looked up): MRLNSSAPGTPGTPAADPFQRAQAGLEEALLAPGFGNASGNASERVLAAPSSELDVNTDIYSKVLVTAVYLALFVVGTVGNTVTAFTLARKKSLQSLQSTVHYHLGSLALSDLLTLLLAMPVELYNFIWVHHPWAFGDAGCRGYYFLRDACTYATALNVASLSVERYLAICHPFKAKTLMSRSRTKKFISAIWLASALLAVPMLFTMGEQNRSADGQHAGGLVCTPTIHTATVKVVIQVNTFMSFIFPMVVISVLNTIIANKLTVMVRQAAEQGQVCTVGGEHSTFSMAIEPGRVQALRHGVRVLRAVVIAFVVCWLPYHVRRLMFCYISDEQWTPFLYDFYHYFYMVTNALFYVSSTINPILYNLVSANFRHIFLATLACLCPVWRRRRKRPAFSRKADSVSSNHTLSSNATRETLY
MEKK3 PB1 HTS = MEKK3-MEK5 PB1 interaction, increase or decrease | hit rate 1.4% among 290,000 | AID 1529 | bead-based flow cytometry, Alexa488-MEK5 binding to MEKK3; actives lie on both sides; 0 = blocked by unlabeled MEK5, 100 = vehicle | binding response (% of control), % at 10 µM | Q99759;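 active = binding response more than 3 SD above or below the average of its plate-row segment, actives on both sides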;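 also: Alexa488 bead fluorescence after subtracting the streptavidin-only scavenger bead signal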
MEKK2wt confirm = raises or lowers MEK5 binding to wildtype human MEKK2, retest; hit rate 2.4% among 5,900; AID 1892; binding response (% of control), % at 10 µM; shares compounds with MEKK3 PB1 HTS; bead flow cytometry, Alexa488-MEK5 binding to MEKK2 WT; actives lie on both sides; in the data active = binding response below about 16% or above about 210%; inactive = in between
MEKK2mut confirm = signal of MEK5 binding to mutant human MEKK2, retest; percent response, % at 10 µM; AID 1893; shares compounds with MEKK3 PB1 HTS; bead flow cytometry, Alexa488-MEK5 binding to MEKK2 mutant; hit rate 2% among 5,900; in the data active = percent response mostly above about 71%, no sharp cut-off; inactive = mostly below about 38%;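 also: higher means compound restores mutant binding toward wildtype level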
MEKK3 confirm = MEKK3-MEK5 PB1 inhibition, single concentration confirmation; AID 1894; shares compounds with MEKK3 PB1 HTS; hit rate 1.8% among 5,900; binding response (% of control), % at 10 µM; bead flow cytometry, Alexa488-MEK5 binding to MEKK3; active compounds read low;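 active = binding response below 72% of control, or above a set upper limit, though filed actives all read lower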;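 also: 100% = DMSO only wells and 0% = binding blocked by excess unlabeled MEK5; lower values mean stronger disruption of MEK5 binding to MEKK3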
Starred values were filed as active, the others as inactive; i = inactive; . = no result shown; ! = not active in a repeat; [ ] = dose if it differs, or a comment. A selection: hits, their analogues and other compounds. The true share with any hit is near 3.4%.

SMILES | ANO1 activ | MEKK2mut PB1 HTS | ANO1 block | MEKK2wt PB1 HTS | NTR1 ag | MEKK3 PB1 HTS | MEKK2wt confirm | MEKK2mut confirm | MEKK3 confirm
CCOP(=O)(OCC)C(NC(=O)CN1C(=O)c2ccccc2S1(=O)=O)C(Cl)(Cl)Cl (stereo unspecified) | i | -3.0 | i | 99.0 | 0.5 | 97.0 | . | . | .
CCC(C)NC(=O)c1c(N)n(CC2CCCO2)c2nc3ccccc3nc12 (stereo unspecified) | i | -3.0 | i | 86.0 | 13.9 | 82.0*[inhibitor] | 100.0 | -2.0 | 102.0
COc1ccc(C2(C#N)CCN(C)CC2)cc1 | i | -3.0 | i | 94.0 | 1.6 | 92.0 | . | . | .
CC(C)(C)c1cc(C=C(C#N)C#N)cc(C(C)(C)C)c1O | i | . | 100* | . | 5.1 | . | . | . | .
C1=C(c2c[nH]c3ccccc23)CCNC1 | . | 99.0* | i | 173.0* | -2.2 | 107.0 | 122.0 | 8.0 | 105.0
CCOc1ccc(N2C(=O)/C(=C/c3ccco3)C(=O)NC2=S)cc1 | i | 0.0 | i | 100.0 | -0.1 | 104.0 | . | . | .
O=C1NC(=O)C(=Cc2coc3ccccc3c2=O)C(=O)N1 | i | 184.0* | i | 282.0* | 0.9 | 121.0 | 99.0 | -2.0 | 103.0
CC(=O)N1N=C2C3CCN(CC3)C2C1c1ccccc1 (stereo unspecified) | i | -21.0 | i | -2.0*[inhibitor] | -0.8 | 1.0*[inhibitor] | 99.0 | 1.0 | 104.0
C=C(C)CN1CC[C@]23c4c5ccc(O)c4O[C@H]2c2[nH]c4ccccc4c2C[C@@]3(O)C1C5 | . | 1.0 | i | 97.0 | . | 96.0 | . | . | .
Oc1ccccc1C1NCc2ccccc2-n2cccc21 (stereo unspecified) | i | 5.0 | i | 110.0 | 0.2 | 104.0 | . | . | .
CCOc1ccc(-n2c(-c3ccoc3)nc3ccccc3c2=O)cc1 | i | 1.0 | i | 100.0 | -0.5 | 101.0 | . | . | .
FC(F)(F)c1ccc2c(c1)N(CCCN1CCN(CCCl)CC1)c1ccccc1S2 | i | 24.0* | i | 173.0* | 1.6 | 101.0 | 155.0 | 25.0 | 105.0
CCC(C)NC(=O)c1c(N)n(CCCOC)c2nc3ccccc3nc12 (stereo unspecified) | i | -5.0 | i | 96.0 | 4.7 | 96.0 | . | . | .
Cc1cc(C=C2C(=O)N(C)C(=S)N(C)C2=O)c(C)n1C1CCCC1 | i | -13.0 | i | 55.0*[inhibitor] | 2.5 | 84.0 | 98.0 | -1.0 | 101.0
Fc1ccc(C(OCCN2CCN(CCCc3ccccc3)CC2)c2ccc(F)cc2)cc1 | i | 26.0* | i | 235.0* | 19.5 | 112.0 | 187.0 | 41.0 | 109.0
O=C(Nc1cccc(Cl)c1)OC1CN2CCC1CC2 (stereo unspecified) | i | 27.0 | i | 147.0* | 0.8 | 110.0 | 125.0 | 8.0 | 98.0
CC1(C)COC(Nc2cccc(Cl)c2)=N1 | i | -1.0 | i | 95.0 | -1.3 | 100.0 | . | . | .
O=C(c1ccc(Cl)cc1)C1CCCN(Cc2ccc3ncccc3c2)C1 (stereo unspecified) | i | -2.0 | 25* | 111.0 | 4.9 | 110.0 | . | . | .
c1ccc(CCCN2CCN(CCOC(c3ccccc3)c3ccccc3)CC2)cc1 | i | 8.0 | i | 162.0* | 4.2 | 108.0 | 130.0 | 27.0 | 103.0
Cc1ccccc1N1C(=O)/C(=C/c2ccco2)C(=O)NC1=S | . | -17.0 | i | 80.0 | . | 82.0*[inhibitor] | . | . | .
CC(C)COc1ccc(C2(C#N)CC[N+](C)(C)CC2)cc1 | i | -17.0 | i | 85.0 | -0.3 | 80.0*[inhibitor] | 100.0 | 2.0 | 101.0
CCC1C(c2ccccc2)NC(c2ccccc2)CC1(O)c1ccc(F)cc1 (stereo unspecified) | i | 43.0 | i | 152.0* | 6.9 | 107.0 | 122.0 | 17.0 | 108.0
CC(C)CN1CCN(Cc2cccc3c2OCO3)CC1CCO (stereo unspecified) | i | . | i | . | 0.0 | . | . | . | .
COc1ccc(CNCCc2cccc(F)c2)c2ccccc12 | . | 16.0 | i | 151.0* | 6.7 | 113.0 | 117.0 | 10.0 | 103.0
CC1=C(O)C(=O)C=C2C1=CC=C1C2(C)CCC2(C)C3CC(C)(C(=O)O)CCC3(C)CCC12C (stereo unspecified) | -10.2* | . | . | . | . | . | . | . | .
SMILES | ANO1 activ | MEKK2mut PB1 HTS | ANO1 block | MEKK2wt PB1 HTS | NTR1 ag | MEKK3 PB1 HTS | MEKK2wt confirm | MEKK2mut confirm | MEKK3 confirm
N#CC(C#N)=C(N)c1cccnc1 | i | -45.0 | i | 57.0 | 0.1 | 46.0*[inhibitor] | 98.0 | -6.0 | 97.0
CC(C)(C)n1cc(C(=O)c2ccc3ccccc3c2O)cn1 | i | -2.0 | i | 100.0 | 4.1 | 129.0* | 103.0 | -1.0 | 100.0
O=C1NC(=O)C2(Cc3cc([N+](=O)[O-])ccc3N3CCN(C(=O)c4ccccc4)CC32)C(=O)N1 (stereo unspecified) | i | -1.0 | i | 94.0 | 1.6 | 98.0 | . | . | .
Cc1cc(/C=C2\C(=O)NC(=S)N(C)C2=O)c(C)n1C1CCCCC1 | i | 7.0 | i | 88.0 | 0.4 | 105.0 | . | . | .
CN(C(=O)Oc1ccc([N+](=O)[O-])cc1)c1ccccc1 | i | -1.0 | i | 95.0 | -0.4 | 73.0*[inhibitor] | 97.0 | -4.0 | 101.0
Cc1cc2c(C(C)C)c(O)c(O)c(C=O)c2c(O)c1-c1c(C)cc2c(C(C)C)c(O)c(O)c(C=O)c2c1O | . | -5.0 | . | 58.0*[inhibitor] | . | 42.0*![inhibitor] | . | . | .
COC(=O)[C@@H]1[C@@H](C(=O)OC)C2(c3ccccc3-c3ccccc32)N(c2ccc(Cl)cc2)N1C#N | i | 1.0 | i | 88.0 | 35.3 | 85.0 | . | . | .
CCOC(=O)C1CCN(Cc2ccc(Cl)nc2)CC1 | i | 2.0 | i | 105.0 | -0.7 | 103.0 | . | . | .
CN(C)C1(c2nnnn2CCOC(=O)Nc2ccc(Cl)cc2)CCCCC1 | i | 3.0 | i | 98.0 | 4.1 | 100.0 | . | . | .
C[n+]1c(-c2ccccc2)cc(-c2ccc(Cl)cc2)cc1-c1ccccc1 | i | 1.0 | i | 104.0 | 0.2 | 98.0 | . | . | .
COc1cccc(NP(=O)(Oc2ccccc2Cl)Oc2ccccc2Cl)c1 | i | 1.0 | i | 109.0 | 27.2 | 137.0* | 101.0 | -7.0 | 104.0
CN1C(=O)C(c2ccccc2)C(=O)N(C)C1=O | i | . | i | . | 0.8 | . | . | . | .

High-throughput results from PubChem BioAssay.
